Bioassay records: PubChem BioAssay, Broad Institute
CD40 NFkB inh = CD40 pathway inhibition in BL2 cells; BL2 NF-kB luciferase reporter, CD40L-induced, 4 h; inhibition, % at 10 µM; actives 0.94% (n = 83,000);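 active means mean inhibition of at least 50% with a set share of replicates also reaching that level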;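 further: 0% = neutral control wells and 100% = IKK inhibitor VII at 50 µM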
* marks the source's active call; other numbers are inactive results; + = active, no number; ! = repeats disagree; [ ] = remark or other dose. Many of the other results were omitted from the sample, so hits are more common in it than they were.

SMILES	CD40 NFkB inh
c1ccc(-c2nc3ccccc3s2)nc1	-83.8
O=C(C[C@@H]1CC[C@H]2[C@@H](COC[C@H](O)CN2Cc2nccs2)O1)NCc1ccccc1Cl	-2.7[25 µM]
c1ccc(CCSc2nccn2-c2ccccc2)cc1	+
COc1ccc2cc3c(N)nn(C(=O)c4cccc(F)c4)c3nc2c1	-1.1
C[C@@H]1CN([C@@H](C)CO)C(=O)c2c(c3ccccc3n2C)-c2ccccc2CO[C@@H]1CN(C)Cc1cccc2c1OCCCO2	2.9[25 µM]
O=C(C1CCCCC1)N1C[C@@H]2[C@H](c3ccccc31)[C@H](CO)N2C(=O)c1ccccc1	5.2
CCC(=O)N1[C@@H]2Cn3c(cccc3=O)[C@H]1[C@@H](C(=O)NC1Cc3ccccc3C1)[C@@H]2CO	-19.3[25 µM]
C[C@@H]1CN([C@H](C)CO)C(=O)c2ccccc2-c2ccccc2CO[C@@H]1CN(C)Cc1ccc(C(F)(F)F)cc1	8.2
Cc1ccc(C)c([N+](=O)[O-])c1	11.8
CCS(=O)(=O)Nc1ccc2c(c1)C(=O)N(C)C[C@@H](OC)[C@@H](C)CN(CC1CCCC1)[C@H](C)CO2	2.9
O=C(C1CCCC1)N1CC(=O)N2[C@@H](CO)[C@@H](c3ccc(C#CCc4ccccc4)cc3)[C@@H]2C1	54.7*
Cc1cnc(NC(=O)c2cc3ccccc3o2)s1	56.0*
CCC1=C(CC2NCCc3ccccc32)CC2c3cc(OC)c(OC)cc3CCN2C1 (stereo unspecified)	54.7*
C[C@H](CO)N1C[C@H](C)[C@@H](CN(C)C(=O)CCC(F)(F)F)OCc2ccccc2-c2ccccc2C1=O	-3.0[25 µM]
O=C(CSC1=NCCS1)N1N=C(c2cccs2)CC1c1ccc(F)cc1 (stereo unspecified)	8.5
O=C(/C=C/Sc1ccccc1)c1ccccc1	-26.2
CC(C)CC#Cc1ccc([C@H]2[C@@H](CO)N3C(=O)CN(C(=O)NC4CCCC4)C[C@@H]23)cc1	-0.3
O=C1C=CC(=O)N1Cc1cccnc1	6.9
C[C@@H]1CN([C@H](C)CO)C(=O)c2c(c3ccccc3n2C)-c2ccccc2CO[C@@H]1CN(C)S(=O)(=O)c1cccc(F)c1	-7.7
Cc1ccc(S(=O)(=O)N(C)C[C@H]2OCCCC[C@H](C)Oc3ccc(NC(=O)c4ccncc4)cc3C(=O)N([C@@H](C)CO)C[C@@H]2C)cc1	4.7[25 µM]
Cc1ccc(-c2nc(N/N=C/c3ccncc3)c3ccccc3n2)cc1	53.0*
Cc1ccc(-c2ccc(C3[C@@H]4CN(Cc5cccc(F)c5)C[C@H]3N4)cc2)cc1 (stereo partly specified)	61.9*
O=C(CC(=O)Nc1ccccn1)Nc1ccccn1	7.8
CCN(Cc1ccccc1)S(=O)(=O)c1ccc(C(=O)N(CCCN(C)C)c2nc3cc(OC)ccc3s2)cc1	51.9*
OC(CCCN1CCC(O)(c2ccc(Cl)cc2)CC1)c1ccc(F)cc1 (stereo unspecified)	17.8
SMILES	CD40 NFkB inh
CC(=NNc1ccc2ccccc2n1)c1ccccc1O	96.2*
Cn1cnc([N+](=O)[O-])c1S(=O)(=O)Oc1cccc2ccccc12	100.7*
C[C@]12CCC(=O)C=C1CC[C@@H]1[C@@H]2[C@@H](O)C[C@@]2(C)[C@H]1CC[C@]2(O)C(=O)COC(=O)CCC(=O)O	24.4
COCC(=O)N1[C@H](CO)[C@H](c2ccccc2)[C@@H]1C#N	-8.7[25 µM]
O=C(O)C[C@@H]1C[C@H]2c3cc(NC(=O)Cc4ccncc4)ccc3O[C@H]2[C@H](CO)O1	-9.6[25 µM]
Nc1nc(=O)c2ccccc2s1	51.2*
CO[C@H](CN(C)S(=O)(=O)c1ccc(Cl)cc1)[C@H](C)CN(Cc1ccccc1Cl)[C@@H](C)CO	13.6
COc1cccc(S(=O)(=O)N[C@@H]2CC[C@@H](CC(=O)NC3Cc4ccccc4C3)O[C@@H]2CO)c1	6.0[25 µM]
CCOC(=O)COc1ccc2nsnc2c1Cl	9.2
N#C[C@H]1[C@H](c2ccccc2-c2ccccc2)[C@@H](CO)N1C(=O)NC1CCCC1	27.6[25 µM]
Cc1ccc(S(=O)(=O)N[C@@H]2CC[C@@H](CCNC(=O)C3CCCC3)O[C@H]2CO)cc1	5.4
CCCC#Cc1ccc([C@H]2[C@@H](CO)N3C(=O)CN(S(=O)(=O)c4ccccc4C)C[C@H]23)cc1	8.1[25 µM]
CCCNC(=O)N1[C@H](C#N)[C@H](c2ccccc2-c2ccc(F)cc2)[C@@H]1CO	26.1[25 µM]
COc1ccc(NC(=O)Nc2ccc3c(c2)C(=O)N([C@H](C)CO)C[C@H](C)[C@H](CN(C)Cc2ccc(C(F)(F)F)cc2)OCCCC[C@@H](C)O3)cc1	-1.9
Cn1cnc(S(=O)(=O)N2[C@@H]3CNC[C@H]2C3c2ccc(-c3ccncc3)cc2)c1 (stereo partly specified)	0.8
CO[C@@H]1CN(C)C(=O)c2cc(NC(=O)CC(F)(F)F)ccc2OC[C@H](C)N(CC2CC2)C[C@@H]1C	-5.1[25 µM]
CS(=O)(=O)N1C[C@@H]2C(c3ccc(-c4ccc(F)cc4)cc3)[C@H](C1)N2CC1CC1 (stereo partly specified)	-1.4
CCC(=O)N1[C@@H]2Cn3c(ccc(-c4ccccc4)c3=O)[C@H]1[C@@H](C(=O)N1CCc3ccccc3C1)[C@@H]2CO	7.1[25 µM]
C[C@H]1CCCCO[C@H](CN(C)C(=O)Nc2ccc(C(F)(F)F)cc2)[C@@H](C)CN([C@@H](C)CO)C(=O)c2cc(NS(=O)(=O)c3ccccc3)ccc2O1	-1.8
COc1cc(CNCCc2c[nH]c3ccccc23)cc(Cl)c1OCC(N)=O	46.7*
c1cncc(-c2ccc(C3[C@H]4CNC[C@@H]3N4Cc3ccc4c(c3)OCO4)cc2)c1 (stereo partly specified)	-10.8[25 µM]
N#Cc1ccc(-c2ccc(C3[C@@H]4CN(C(=O)c5cccnc5)C[C@H]3N4)cc2)cc1 (stereo partly specified)	2.4[25 µM]
CCOC(=O)N(C)C[C@H]1OCc2ccccc2-c2ccccc2C(=O)N([C@H](C)CO)C[C@H]1C	-7.0
CCCC(=O)Nc1cc(-c2nn(C)c(=O)c3ccccc23)ccc1N1CCCCC1	1.2
CC(=O)NCc1nnc2c3ccccc3c(-c3ccccc3)nn12	15.6
SMILES	CD40 NFkB inh
COc1ccc(C(=O)NCC(=O)NCCc2c[nH]c3ccccc23)cc1OC	16.8
CN1C(=O)c2cc(NC(=O)c3cnccn3)ccc2OC[C@H]2O[C@H](CC(=O)NCC3CC3)CC[C@@H]21	-2.9
COc1ccccc1NC(=O)N1C[C@@H](O)COC[C@H]2O[C@@H](CC(=O)N3CCC(Cc4ccccc4)CC3)CC[C@@H]21	12.1[25 µM]
COC(=O)c1nn(-c2ccccc2)c(-c2ccccc2)c1C(=O)c1ccccc1	7.4
COc1ccc(CN2[C@@H]3CN(C(=O)c4ccccc4)c4ccccc4[C@@H]3[C@@H]2CO)cc1	5.3
CCC(=O)N1[C@@H]2CN(C(=O)c3ccncc3)c3ccccc3[C@@H]2[C@@H]1CO	-1.5[25 µM]
COCC(=O)N1[C@@H](C#N)[C@@H](c2ccccc2C2=CCCC2)[C@@H]1CO	-13.7[25 µM]
CCCC#Cc1ccc([C@H]2[C@@H](CO)N(S(C)(=O)=O)[C@H]2C#N)cc1	-5.1[25 µM]
O=C(COC(=O)c1ccccc1-c1ccccc1[N+](=O)[O-])c1ccccc1	-11.7
C[C@@H]1CN([C@@H](C)CO)C(=O)Cc2cc(NS(=O)(=O)c3ccccc3)ccc2O[C@H]1CN(C)Cc1ccc(Cl)c(Cl)c1	68.3*
COc1ccccc1OCC(=O)N1CCN(c2ccccc2OC)CC1	16.2
CC(=O)N1CCCCN2[C@H](C1)[C@@H](c1ccc(Br)cc1)[C@@H]2CO	-2.2[25 µM]
COc1ccc(CNC(=O)c2noc3c2CCCCC3)cc1	-54.6
COc1ccc(NC(=O)N2C[C@@H]3N[C@H](C2)C3c2ccc(-c3cccc(OC)c3)cc2)cc1 (stereo partly specified)	-25.4
CCOc1ccccc1C=NN1CCCCCC1	7.0
